Screening results (PubChem BioAssay)
TRPV1 potentiator = potentiators of human vanilloid receptor 1 (TRPV1); Q8NER1; TRPV1-expressing cells, Fluo-8 calcium influx, capsaicin EC20 potentiation; potentiation, % at 8.33 µM; hit rate 0.02% among 320,000; in the data active means potentiation above about 80%; inconclusive means between about 30% and that limit; further: 0% is about no effect
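TRPV1-expressing cells were cultured overnight at 35.5C and loaded with Fluo-8 calcium dye for 40 to 90 min at room temperature. After a 10 s baseline, compound was added and calcium influx was read kinetically for 3 min (ex 480/em 520 nm).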
TRHR agonist = activates the human TRH receptor; P34981; TRHR cells, calcium flux fluo-8, FDSS agonist mode; activation, % at 2 µM; hit rate 0.18% among 360,000; in the data active means activation above about 30%; further: 0% is about no effect
Target sequence (P34981 whole entry, looked up): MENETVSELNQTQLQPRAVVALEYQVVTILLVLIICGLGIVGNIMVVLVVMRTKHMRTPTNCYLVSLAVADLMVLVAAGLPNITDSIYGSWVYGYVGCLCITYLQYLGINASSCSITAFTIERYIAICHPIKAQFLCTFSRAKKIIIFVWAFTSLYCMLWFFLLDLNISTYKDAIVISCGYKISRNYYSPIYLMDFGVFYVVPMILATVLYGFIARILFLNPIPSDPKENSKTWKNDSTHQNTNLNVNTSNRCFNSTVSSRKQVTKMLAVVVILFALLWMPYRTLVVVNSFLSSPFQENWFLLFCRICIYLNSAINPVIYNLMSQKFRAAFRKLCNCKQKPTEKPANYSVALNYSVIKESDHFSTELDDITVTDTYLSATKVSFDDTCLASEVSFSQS
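TRHR-expressing cells loaded with fluo-8 calcium dye; 23 nL library compound pin-transferred, kinetic FDSS fluorescence (Ex 480/Em 530) recorded about 180 s for agonist-induced calcium release, before a 10 nM TRH EC20 addition for potentiator mode.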
TRPV1 agonist = human TRPV1 agonism; activation, % at 8.33 µM; Q8NER1; TRPV1-expressing cells, Fluo-8 calcium influx, agonist mode; hit rate 0.19% among 320,000; AID 540275; in the data active means activation above about 80%; inconclusive means between about 30% and that limit; further: 0% is about no effect
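TRPV1-expressing cells were cultured overnight at 35.5C and loaded with Fluo-8 calcium dye for 40 to 90 min at room temperature. After a 10 s baseline, compound was added and calcium influx was read kinetically for 3 min (ex 480/em 520 nm).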
TRPML1 agonist = human mucolipin-1 channel agonism | TRPML1-expressing cells, Ca2+ dye fluorescence, FDSS | activation, % (test concentration not listed) | Q9GZU1 | hit rate 0.12% among 410,000; in the data active means activation above about 50%; inconclusive means mostly about 30% to 49%; further: 0% is about no effect
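TRPML1-DL cells, Tet-induced overnight (~16 h, 37 degrees C), loaded 45-90 min at room temperature with Ca8 no-wash calcium dye plus quencher. FDSS fluorescence: 10 s baseline, compound pin-transfer, 110 s agonist read, then EC80 54-4 (4uM final) and 110 s antagonist read.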
TRHR enhancer = allosterically enhances the human TRH receptor; P34981; enhancement, % at 2 µM; hit rate 0.66% among 360,000; TRHR cells, fluo-8 calcium fluorescence, EC20 TRH enhancement; in the data active means enhancement above about 30%; further: 0% is about no effect
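Enhancer read-out: after compound pinning and an initial kinetic agonist-mode read, an EC20 of TRH (10 nM final) was injected and fluo-8 calcium signal (Ex 480/Em 530) followed at 1 s/cycle for 100 cycles in TRHR-expressing cells.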
TRPML1 inh = blocks the human TRPML1 channel; hit rate 0.02% among 390,000; TRPML1-inducible cells, Ca2+ dye fluorescence, FDSS; hits give low values; inhibition of EC80 agonist-evoked calcium signal; activity change, negative = inhibition, % (no concentration beside the values); Q9GZU1; AID 624415; in the data active means activity change below about -50%; inconclusive means between about -30% and that limit;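 further: stimulus is agonist 54-4 at its EC80 concentration; on the % scale 0 is the no-effect control and ±100 the full control effect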
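Tet-induced TRPML1-DL cells loaded with Ca8 no-wash calcium dye were read kinetically on FDSS. Compound addition was followed by EC80 agonist 54-4 (4 uM final); inhibition was read over 110 s.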
* hit, by the source's call; u = inconclusive; x = no result shown. Sampled rows, rich in hits. Any-hit rate of the full collection: about 0.96%.

SMILES | TRPV1 potentiator | TRHR agonist | TRPV1 agonist | TRPML1 agonist | TRHR enhancer | TRPML1 inh
COCCNC(=O)c1c[nH]c2ccc(S(=O)(=O)N3CCOCC3)cc2c1=O | 12 | 1 | -2 | 0 | 0 | -3
COc1ccc2ccccc2c1/C=N/NC(=O)c1cccc(Br)c1 | 11 | 0 | 0 | 2 | 10 | 29
CCOc1ccc(NS(=O)(=O)c2ccc(NC(=S)NC(=O)CC(C)C)cc2)cc1 | -23 | 4 | 3 | 7 | 32* | -1
CCCn1c(SC(C)C(=O)N2CCOCC2)nc2ccc(Br)cc2c1=O (stereo not given) | -7 | 0 | 83* | 0 | 1 | -4
CC(=O)c1cccc(Nc2nc(-c3ccccc3Cl)nc3ccccc23)c1 | x | 1 | x | 2 | 1 | 18
CC(=O)Nc1ccc(N=Cc2c(O)c(C(=O)Nc3ccccc3)cc3ccccc23)cc1 | u | 109* | 25 | 30 | -1 | 14
Cc1ccccc1Nc1nc(N)nc(-c2oc3ccccc3c2C)n1 | x | -1 | x | 1 | 35* | -6
O=[N+]([O-])c1ccc(Nc2nc(NCCN3CCOCC3)nc(Nc3ccc(Cl)cc3)n2)cc1 | x | x | x | 0 | x | x
Cc1ccc(SC[C@H](C)CN2CC[C@H](O)CCC2=O)cc1 | x | x | x | -1 | x | x
CCOc1ccc(Nc2nc(N)c([N+](=O)[O-])c(N3CCOCC3)n2)cc1 | 7 | 1 | 0 | -1 | 38* | -3
CCNC(=O)NC(=O)CN(C)c1ccccc1 | -4 | 0 | 3 | 0 | 34* | -3
CC(C)(C)CC(C)(C)N=C1Nc2ccc(Cl)cc2NC12C[C@H]1CCC(=O)N3CC[C@@H](C2)[C@@H]13 (stereo not given in full) | x | x | x | -1 | x | x
Cc1nnc2ccc(-c3cccc(NS(=O)(=O)c4ccccc4[N+](=O)[O-])c3)nn12 | -1 | 0 | -4 | 1 | 9 | 7
Cc1ccc2c(c1)C/C(=C/c1ccc(N(C)C)cc1)C2=O | x | x | x | 55* | x | x
Cc1cccc(CC(=O)NC2CCCCCC2)c1 | -16 | 0 | 26 | x | 6 | x
COc1cc(-c2oc3cc(O)cc(O)c3c(=O)c2O)ccc1O | x | x | x | 1 | x | -4
Cc1cc2c(s1)c1cnn(Cc3ccc(F)c(F)c3)c(=O)c1n2C | x | 0 | x | x | 1 | x
O=C(CCc1c[nH]c2ccccc12)NCCc1ccc(Cl)cc1 | 0 | 0 | 80* | -1 | -3 | -14
CCOc1ccc2c(c1)C(=NNC(=O)c1ccncc1)c1cc(OCC)ccc1-2 | -19 | 0 | u | -1 | 35* | 8
C/C(=N\Nc1ccc2nncn2n1)c1ccc(Cl)s1 | -11 | -1 | 115* | -1 | -2 | -3
CC(=O)Nc1sc(C)c(C)c1C(=O)OCC(=O)Nc1cc(S(C)(=O)=O)ccc1Cl | x | 0 | x | x | 1 | x
CN(N=O)c1ccc(/C=C2\C=Cc3ccccc32)cc1 | x | x | x | -1 | x | x
CCOc1ccc(CNC(=O)CCSCc2ccccc2F)cc1OC | -9 | -1 | 104* | 0 | -1 | 3
Cc1ccc(OCCNC(=O)Cc2ccc(F)cc2)cc1 | -13 | -1 | 84* | 3 | 5 | 24
O=S(=O)(c1ccc2c(c1)OCCO2)N1CCN(S(=O)(=O)c2ccc(Cl)cc2F)CC1 | x | 0 | x | x | 0 | x
SMILES | TRPV1 potentiator | TRHR agonist | TRPV1 agonist | TRPML1 agonist | TRHR enhancer | TRPML1 inh
OCCCc1nc2n(n1)C(c1cccs1)C=C(c1ccccc1)N2 (stereo not given) | -15 | 41* | 21 | x | -2 | x
CCOC(=O)c1[nH]cnc1C(=O)Nc1ccc(Cl)cc1 | 0 | 0 | 8 | 3 | 5 | 14
c1ccc(Nc2nc3ccccc3n3cnnc23)cc1 | -4 | -1 | -2 | -1 | 34* | -3
O=S(=O)(c1ccc(C(F)(F)F)cc1)N1CCN(c2nc(-c3ccccc3)nc3ccccc23)CC1 | x | x | x | -1 | x | x
CCn1c(C(=O)N2CCCC(C(=O)N3CCN(c4cc(C)ccc4C)CC3)C2)cc2sccc21 (stereo not given) | x | 0 | x | 65* | -1 | -11
COc1ccccc1C(=O)NC(=S)NNC(=O)c1sc2ccccc2c1Cl | -17 | 36* | 15 | 51* | 3 | 1
COc1cc(OC)cc(C(=O)NCC(=O)NCCN2C(=O)S/C(=C\c3ccccc3Cl)C2=O)c1 | 2 | 0 | 5 | -1 | 5 | 42
O=C1c2cccc3c(N4CCCCC4)ccc(c23)C(=O)N1c1ccccn1 | -8 | 156* | u | 6 | 14 | -12
Cc1ccc(S(=O)(=O)c2cc3cc(C(=O)Nc4ccc(C)cc4C)ccc3oc2=O)cc1 | x | 0 | x | 1 | 31* | -1
CCCn1c(=O)c2sccc2n2c(CCCC(=O)NC3CCC(C)CC3)nnc12 (stereo not given) | x | 0 | x | -1 | 37* | 17
O=C(C1=NN(c2ccccc2)C2C(=O)N(c3cccc(Cl)c3)C(=O)C12)c1ccccc1 (stereo not given) | 1 | 41* | u | u | 7 | -5
O=C(N/N=C/c1c(O)ccc2ccccc12)c1cccc(C(F)(F)F)c1 | -19 | 99* | u | 92* | 14 | 19
COc1cc2nc(CCNCc3ccccc3)nc(NC3CCN(C)CC3)c2cc1OC | x | x | x | 0 | x | x
O=C(O)c1ccc(S(=O)(=O)N(Cc2ccc(F)cc2)C2CCCCC2)cc1 | 8 | 0 | 5 | 1 | 38* | 4
COc1cccc(CNC(=O)CSc2nc3ccccc3nc2Cc2ccc(C)cc2)c1OC | x | 0 | x | 1 | 33* | -1
O=C(C[n+]1csc2ccccc21)c1ccccc1 | x | x | x | -1 | x | x
Cc1cc(C)n(C(=O)CNC(=O)c2cccc(Cl)c2)n1 | 3 | 1 | -1 | 1 | -2 | -5
CC(C)C1C(=O)CC(c2ccccc2)NC1c1ccccc1 (stereo not given) | 11 | -1 | 29 | x | 1 | x
CCOC(=O)[C@@H](C)N(C(=O)OC(C)(C)C)S(=O)(=O)N(Cc1ccccc1)[C@H](C(=O)OC)C(C)C | x | x | x | -1 | x | 19
O=C(O)c1ccc(-n2c(/C=C\c3ccc(O)cc3)nc3ccccc3c2=O)cc1 | x | 2 | x | 4 | 12 | 54
Cc1cc(C)n(C(=O)CNC(=O)c2cccs2)n1 | 0 | 0 | 0 | 0 | 37* | -9
COc1ccc(C(=O)Nc2ccc(NC(=O)c3ccco3)cc2)cc1 | 9 | -2 | -3 | 0 | 39* | -1
CC1=C(c2ccc(C)c(C)c2)S(=O)(=O)N=C1N1CCC(C(=O)NCc2ccc(C)o2)CC1 | x | 0 | x | 3 | 31* | -12
O=C1CC(c2ccco2)Cc2[nH]c(=O)c(C(=O)Nc3ccccc3)cc21 (stereo not given) | x | x | x | -1 | x | x
Cn1c(=O)n(C)c2cc([N+](=O)[O-])c(N3CCN(C(=O)c4cccc(F)c4)CC3)cc21 | 0 | 0 | 0 | -1 | -4 | 5
